MCF10A rereplic – A quantitative high throughput screen for small molecules that induce DNA re-replication in MCF 10a normal breast cells | Potency, µM (titrated, usually from 46.1 µM), inactives show at the top dose activity, positive = re-replication, usual class: activators | 350,000 tested, 2.9% active | MCF 10A DNA re-replication, Hoechst nuclear intensity, 48 h; note: % of control where 0% means no effect; nearly all actives have a fitted effect of over 50% in size
HT1080-NT tox – qHTS for induction of synthetic lethality in tumor cells producing 2HG: qHTS for the HT-1080-NT fibrosarcoma cell line | HT-1080-NT fibrosarcoma viability, CellTiter-Glo ATP luminescence, 48 h | Potency, µM (top dose mostly 46.1 µM), inactives show top-dose activity, negative = less viability, most hits filed as cytotoxic | 360,000 tested, 1.6% active | AID 686970, 2013;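 note: NT is the 2HG producing partner of a matched IDH1 knockdown line; 0% = DMSO-treated cells and -100% = media-only wells without cells; nearly all actives have a fitted effect of over 55% in size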
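Fibrosarcoma NT cells, 750 per well in 5% FBS RPMI, were exposed to compound for 48 hours. Viability: CellTiter-Glo luminescence.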
KB-V1 MDR tox – qHTS assay for MDR1-selective chemotherapeutics: Primary screen using the drug-selected MDR subline cells KB-V1. KB-V1 MDR cells viability, CellTiter-Glo, 72 h. Potency, µM (series often up to 46.1 µM), most hits filed as cytotoxic. 400,000 tested, 3.4% active. AID 1347076, 2019; note: % is set by controls: 0 for no effect and ±100 for the full control effect; nearly all actives have a fitted effect of over 60% in size
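qHTS viability screen in drug-selected KB-V1 MDR cells: 72 h compound treatment at 37 degrees C, ATP luminescence end point.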
HT1080 IDH1KD tx – qHTS for induction of synthetic lethality in tumor cells producing 2HG: qHTS for the HT-1080-IDH1KD cell line. HT-1080 IDH1 knockdown viability, ATP luminescence, 48 h. Potency, µM (titrated, usually from 46.1 µM), for the others: at the highest dose activity, negative = toxicity, most hits filed as cytotoxic. 360,000 tested, 2% active. AID 686971, 2013;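 note: 0% = DMSO wells and -100% = cell-free medium wells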
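After a 2 h attachment period, IDH1KD HT-1080 cells took pin-transferred compound for 48 h at 37 °C; ATP-based luminescence after 10 min room-temperature reagent incubation reported viability.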
SW480 rereplic – A quantitative high throughput screen for small molecules that induce DNA re-replication in SW480 colon adenocarcinoma cells | SW480 DNA re-replication, Hoechst DNA content imaging, 48 h | Potency, µM (titrated, usually from 46.1 µM), for the others: at the highest dose re-replication activation, most hits filed as activators | 340,000 tested, 1.8% active | AID 624297, 2012; note: % of control where 0% means no effect; nearly all actives have a fitted effect of over 55% in size
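Quantitative HTS format with DMSO vehicle controls; 48 hr drug incubation at 37 C, then 40 min Hoechst staining and scanning imager measurement at 405 nm excitation.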
KB-3-1 cytotox – qHTS assay for MDR1-selective chemotherapeutics: Primary screen using the parental adenocarcinoma cell KB-3-1 | KB-3-1 viability, CellTiter-Glo ATP luminescence, 72 h | 400,000 tested, 1.4% active | Potency, µM (highest dose often 46.1 µM), actives largely listed as cytotoxic; note: % is set by controls: 0 for no effect and ±100 for the full control effect; nearly all actives have a fitted effect of over 60% in size
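Cytotoxicity measured as CellTiter-Glo luminescence after 72 h at 37 C. Compound titrations were pinned onto drug-naive KB-3-1 parental adenocarcinoma cells grown in DMEM with 10% FBS, and normalized data fitted to concentration-response curves.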
* = called active by the depositor; i = inactive; ? = inconclusive; / = not tested or not shown; [ ] = remark or other dose. Most compounds without a hit are left out; they make up all but 7.9% or so of the library. Calls come from the whole dose curve; as a rule, active = well fitted curve in the direction sought with a large enough effect; inconclusive = small, poorly fitted or top-dose-only effect, or another doubt; inactive = no such curve, though single readings can be large; an effect the other way counts as inactive or inconclusive. Potency is the fitted concentration of half-maximal effect.

SMILES	MCF10A rereplic	HT1080-NT tox	KB-V1 MDR tox	HT1080 IDH1KD tx	SW480 rereplic	KB-3-1 cytotox
CCCCn1nnnc1C(c1ccccc1)N1CCN(c2cccc(C(F)(F)F)n2)CC1 (centres undefined)	/	-9.2%	?	-7.0%	/	i
CCCCOC(=O)Nc1nc(C)c(C(=O)OCC)s1	-8.2%	3.9%	11.6µM*	6.6%	-6.7%	i
O=C(Nc1cc(C(=O)N2CCCC2)ccc1N1CCCC1)c1ccccc1F	-6.3%	15.9%	3.66µM*	-12.5%	-0.5%	i
O=C(NCc1ccc(F)cc1)C1CCN(S(=O)(=O)N2CCCCC2)CC1	4.6%	-0.2%	i	7.7%	-15.2%	i
CC(C)c1ccc(OCCCCCN2CCOCC2)cc1	?	-9.0%	i	5.3%	0.9%	i
CCc1nc2c(OCc3ccc(Cl)cc3Cl)cccn2c1N(C=O)Cc1ccc(OC)cc1	/	12.2%	18.4µM*	24.2%	/	?
CCOC(=O)N1CCC2(CC1)C(C#N)=C(N)Oc1c2sc2nc(C)cc(C)c12	7.31µM*	?	i	?	?	i
CC(=O)Oc1ccc(OC(C)=O)c(SCCCCCN2CCOCC2)c1	4.11µM*	?	i	?	?	i
COc1cc2nc(N3CCCCC3)nc(NC3CCN(Cc4ccccc4)CC3)c2cc1OC	/	14.1µM*	/	10µM*	/	/
COc1cc(S(=O)(=O)n2c(C)nc3ccccc32)ccc1F	28.5%	?	i	?	?	?
CCCCOCCCNS(=O)(=O)c1ccccc1	?	0.4%	i	-2.2%	-0.2%	i
CCCCN(CCCC)c1nc2ccccc2nc1NS(=O)(=O)c1ccc(NC(C)=O)cc1	11.6µM*	-6.5%	i	-6.2%	20.6µM*	i
CCc1nnc(NC(=O)c2cc(-c3ccccn3)nc3ccc(Br)cc23)s1	-34.5%	0.6%	i	-1.0%	-2.8%	?
Cc1ccc2c(CNCCc3ccccc3)c(C(=O)O)n(Cc3ccccc3C)c2c1	/	/	i	/	/	i
Cc1ccc(-c2nc(Nc3cccc(C)c3)sc2CC(=O)O)cc1	20.6µM*	-5.8%	i	-2.7%	?	i
c1ccc(-c2nc(-c3ccccn3)no2)cc1	?	12.6µM*	16.4µM*	10µM*	2.0%	9.2µM*
CC(C)C[C@@H](CN1CCCC1CN1C(=S)NC[C@@H]1Cc1ccc(O)cc1)N1C[C@H](Cc2ccc(O)cc2)N(CC2CCCCC2)C1=S (some centres undefined)	7.31µM*	18.4µM*	?	?	?	?
OC[C@@H]1[C@@H](c2ccccc2)C(c2ccc(F)cc2)=NN1c1ccccc1	?	?	i	?	20.6µM*	?
CCOc1ccc(NC(=O)c2ccc(-c3nc(COc4ccccc4)c(C)o3)cc2)cc1	/	/	i	/	/	i
O=C(CSc1nnc2c(n1)[nH]c1ccc(F)cc12)Nc1ccccc1F	-1.0%	14.8%	i	1.9%	-7.8%	i
CCOC(=O)c1c(-c2ccc(OC)cc2)csc1NC(=O)CSc1ccccc1	7.31µM*	0.9%	i	-3.5%	7.5%	?
COc1ccc(NC(=O)C2CCC(N3C(=O)C4C5C=CC(C5)C4C3=O)CC2)cc1 (centres undefined)	-3.3%	-14.0%	i	-11.4%	0.9%	i
CCOCCOC(=O)c1[nH]c2c(c1C)C(=O)CC(c1cccs1)C2 (centres undefined)	?	0.461µM*	1.16µM*	0.461µM*	1.16µM*	0.92µM*
CN1CCN(c2c(/C=N/O)c3ccccc3n2C)CC1	?	-21.0%	i	-16.8%	?	i
CCOC(=O)/C(C#N)=C1/C=CN(Cc2ccccc2)C=N1	12.2%	?	13µM*	-2.6%	-0.2%	i
SMILES	MCF10A rereplic	HT1080-NT tox	KB-V1 MDR tox	HT1080 IDH1KD tx	SW480 rereplic	KB-3-1 cytotox
CCc1ccc(/C=N\NC(=O)c2ccc(Br)o2)s1	1.0%	-0.6%	18.4µM*	-15.7%	13.6%	i
CCCc1nc2ccccc2c(C(=O)OCC(=O)NCc2ccco2)c1CC	18.3%	-4.5%	5.8µM*	-22.9%	-6.7%	i
CC1Cc2ccccc2N1C(=O)CSc1nnc(-c2ccc(S(=O)(=O)N3CCCC3)cc2)o1 (centres undefined)	1.8%	2.5%	2.06µM*	1.2%	0.5%	i
Nc1ncn([C@H]2C[C@H](O)[C@@H](CO)O2)c(=O)n1	-1.9%	0.9%	i	5.1%	0.231µM*	i
Cc1cc(C(=O)NNC(=O)CCN2CCN(c3ccccc3)CC2)c2ccccc2n1	-1.9%	-1.7%	i	2.1%	-1.7%	?
Cc1cccc(N2CCN(C(=O)C3CCN(S(=O)(=O)c4c(C)noc4C)CC3)CC2)c1C	23.3%	7.1%	?	-21.8%	-33.2%	i
Oc1ccccc1C=NNC(=S)NC1CC2C=CC1C2 (centres undefined)	/	-7.5%	?	?	/	?
CCOc1cc(/C=N/N=C(N)N)ccc1OCc1ccc(Cl)cc1	18.4µM*	?	?	?	?	?
Cc1cccc(NC(=O)C(c2cccc([N+](=O)[O-])c2)N2CCCCC2)c1 (centres undefined)	5.5%	-0.3%	14.6µM*	-6.2%	27.9%	i
COc1cc(C(=O)Nc2ccccc2C(=O)Nc2ccccn2)cc(OC)c1OC	?	1.7%	6.51µM*	-1.0%	23.1µM*	8.2µM*
COc1ccccc1CCC(=O)Nc1ccc(OC)c(S(=O)(=O)N2CCCCC2)c1	1.1%	-1.3%	i	-4.1%	-6.5%	i
COc1ccccc1C(=O)NC(=O)Nc1cccc(Cl)c1	1.4%	-8.7%	i	1.0%	-10.4%	i
COc1cccc(Nc2ncccc2C(=O)Nc2ccccc2)c1	23.1µM*	16.6%	i	13.7%	?	i
O=C(/C=C/c1cccc(Br)c1)N1CCN(c2cccc(C(F)(F)F)c2)CC1	?	-18.4%	?	-19.1%	?	i
CCOc1cc(C=NN=C2c3ccccc3-c3ccccc32)ccc1O	?	-28.4%	?	?	1.4%	i
Cn1c(=O)[nH]c(=O)c2c1nc([N+](=O)[O-])n2Cc1ccccc1	2.06µM*	2.59µM*	?	3.26µM*	-31.6%	?
CCOC(=O)c1c(C=O)c(C)n(Cc2ccccc2)c1C	4.3%	-1.1%	i	-5.4%	-4.9%	i
CCOC(=O)C(C)NC(=O)c1c2c(nc3ccccc13)C(=O)N(C1CCCCC1)C2 (centres undefined)	/	/	i	/	/	i

Screening data deposited in PubChem by National Center for Advancing Translational Sciences (NCATS).
